Some test systems named below: T-47D breast; BT-549 breast; MDA-MB-435 melanoma; SW-620 colon; MCF7 breast; HCT-116 colon; HCC-2998 colon; KM12 colon.
Assay in all cases: NCI-60 one-dose screen, 48 h (100 = growth as untreated, 0 = no growth, -100 = all killed)
Settings in all cases: 10 µM unless noted

Compounds without any hit were thinned out: in the full panel of roughly 83,000, 20% have a hit.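 Method: cells in 96-well plates; compound added at one concentration; 48 h incubation; percent growth measured; values under 10 scored active.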 Values without a mark were called inactive. The source made the active and inactive calls.

The record followed here is PubChem BioAssay (NCI).

On to `NCCCNc1nc2ccccc2c2c(=O)c3cc(C(F)(F)F)ccc3sc12`, for which the growth with T-47D breast is 27.2%; in the assay on BT-549 breast, 87.7%; with MDA-MB-435 melanoma it was -80.9% (active); in the assay on SW-620 colon, -74.5% (active); in the assay on MCF7 breast, -49.4% (active); in the assay with HCT-116 colon, -70.4% (active). The growth with HCC-2998 colon is -84.6% (active); with KM12 colon it was -76.7% (active).
Take `Cc1cc2nc3cc(C)c(N)cc3[n+](-c3ccccc3)c2cc1N`: the growth is 14% with T-47D breast; 18.5% with BT-549 breast; 67.2% in the assay on MDA-MB-435 melanoma; 72.9% in the assay with SW-620 colon; 32.7% in the assay with MCF7 breast; 33.1% in the assay on HCT-116 colon. Moreover, the growth is 56.6% in the assay with HCC-2998 colon and 28% in the assay on KM12 colon.
With `CN1CCN(c2ccc(-c3cc4c(Nc5ccc(F)c(Cl)c5)ncnn4c3)cc2)CC1`, the growth with T-47D breast is 63.4%; in the assay on BT-549 breast, 98.5%; in the assay on MDA-MB-435 melanoma it was 76.4%; with SW-620 colon it was 25.2%; in the assay with MCF7 breast, 45.3%; in the assay on HCT-116 colon, 15.7%. Besides, the figures for the growth with HCC-2998 colon and in the assay with KM12 colon were 53.8% and 13.8%, respectively.
`COc1cc(C)c(Cc2cnc(N)nc2N)cc1OC`: the growth in the assay with T-47D breast is 92.7%; with BT-549 breast it was 95.4%; with MDA-MB-435 melanoma, 112%; in the assay with SW-620 colon, 102%; in the assay with MCF7 breast it was 101%; in the assay on HCT-116 colon it was 112%. Moreover, the growth with HCC-2998 colon is 108%; with KM12 colon it was 111%.
In the case of `NCCCNc1nc2ccccc2c2c(=O)c3cc(F)cc(Cl)c3sc12`, the growth in the assay on T-47D breast is 88.4%; in the assay on BT-549 breast it was 104%; with MDA-MB-435 melanoma, 26%; in the assay with SW-620 colon, -49.3% (active); in the assay on MCF7 breast, 68.3%; with HCT-116 colon, -60.2% (active). For the same molecule, the growth in the assay on HCC-2998 colon is 84.3%; with KM12 colon, 72.7%.
As for `COc1ccc(C2C(N)=NNC2c2cccc(O)c2)cc1` (stereo not drawn), the growth is 101% with T-47D breast; 87.5% in the assay with BT-549 breast; 100% with MDA-MB-435 melanoma; 109% with SW-620 colon; 96.6% in the assay on MCF7 breast; 104% in the assay on HCT-116 colon. Also, the growth with HCC-2998 colon is 122%; in the assay with KM12 colon, 92.8%.
As to `NCCCNc1nc2ccc(Cl)cc2c2c(=O)c3cc(F)ccc3sc12`, the growth in the assay on T-47D breast is 76.3%; in the assay on BT-549 breast, 106%; in the assay on MDA-MB-435 melanoma, 30.8%; in the assay with SW-620 colon, -79% (active); with MCF7 breast, 47.2%; in the assay on HCT-116 colon, -47.8% (active). For the same molecule, the growth with HCC-2998 colon was -40.8% (active); in the assay with KM12 colon, 11.8%.
As for `O=CN(SSN(C=O)C1CCCCC1)C1CCCCC1`, the growth is 79.2% in the assay on T-47D breast; 137% in the assay on BT-549 breast; 110% in the assay on MDA-MB-435 melanoma; 92.3% in the assay with SW-620 colon; 102% with MCF7 breast; 85.9% with HCT-116 colon. Moreover, the growth in the assay with HCC-2998 colon was 116%; in the assay on KM12 colon, 104%.
For `COc1ccc(-c2cc(-c3cc(OC)c(OC)c(OC)c3)nc(N3CCOCC3)c2C#N)cc1`, the growth in the assay with T-47D breast was 46.7%; in the assay with BT-549 breast it was 128%; with MDA-MB-435 melanoma, 74.5%; in the assay on SW-620 colon, 67.3%; in the assay on MCF7 breast it was 74.4%; in the assay on HCT-116 colon it was 72.1%. For the same molecule, the growth is 35% in the assay with HCC-2998 colon and 71.9% in the assay with KM12 colon.
For `O=C(/C=C/c1ccc([N+](=O)[O-])o1)NNC(=O)c1cc2ccccc2cc1O`, the growth in the assay with T-47D breast is 2.44% (active); in the assay on BT-549 breast, -4.88% (active); in the assay with MDA-MB-435 melanoma, -13.3% (active); in the assay with SW-620 colon, -5.85% (active); in the assay on MCF7 breast, 32.9%; with HCT-116 colon, -100% (active). Further, the growth is -18.4% (active) in the assay with HCC-2998 colon and 11.6% in the assay on KM12 colon.
Turning to `CCCSc1nc2ccc(C)cc2cc1/C=[N+](\[O-])c1ccccc1`, the growth in the assay on T-47D breast was 56.6%; in the assay on BT-549 breast it was 42.1%; in the assay on MDA-MB-435 melanoma, -24.1% (active); in the assay with SW-620 colon it was 22.7%; in the assay with MCF7 breast, 21.8%; in the assay with HCT-116 colon it was 9.07% (active). Besides, the growth with HCC-2998 colon was 98.2%; with KM12 colon, 25%.
In the case of `Fc1cc(-c2nnc3n2NC(=Nc2ccc(Cl)cc2)CS3)c(Cl)cc1Cl`, the growth in the assay on T-47D breast is 79.2%; in the assay on BT-549 breast, 94.7%; in the assay with MDA-MB-435 melanoma it was 64.2%; in the assay on SW-620 colon, 95.7%; in the assay with MCF7 breast it was 86.9%; with HCT-116 colon, 91.3%. Also, the growth is 75.3% in the assay with HCC-2998 colon and 60.5% in the assay with KM12 colon.
With `CC([C@H]1CCC2C3CCC4C(=O)C(NC=O)=CC[C@]4(C)C3CC[C@@]21C)N(C)C` (stereo partly drawn), the growth in the assay with T-47D breast was -12.7% (active); with BT-549 breast, 49.5%; with MDA-MB-435 melanoma, -26% (active); with SW-620 colon, -48.5% (active); in the assay on MCF7 breast, 17.3%; in the assay on HCT-116 colon, -7.83% (active). In addition, the growth is 19% in the assay with HCC-2998 colon and 17.8% in the assay with KM12 colon.
In the case of `O=C1COCCN1c1ccc(NCc2cn(C(=O)c3ccc(Cl)cc3)c3ccccc23)cc1`, the growth in the assay on T-47D breast was -12.7% (active); in the assay with BT-549 breast it was 41.9%; in the assay with MDA-MB-435 melanoma it was 92.6%; in the assay with SW-620 colon it was 40.4%; in the assay with MCF7 breast, 10.1%; in the assay with HCT-116 colon, 7.09% (active). The values for the growth with HCC-2998 colon and with KM12 colon were 91% and 97.1%, respectively.
With `Cc1[nH]c(C(=O)Nc2ccc(C(=O)NCCN)cc2OC(C)C)c(Cl)c1Cl`, the growth with T-47D breast was -1.29% (active); in the assay with BT-549 breast, 103%; in the assay with MDA-MB-435 melanoma, -17.6% (active); in the assay on SW-620 colon it was -89% (active); in the assay on MCF7 breast, 5.44% (active); in the assay on HCT-116 colon it was -50.1% (active). For the same molecule, the growth is -41.7% (active) with HCC-2998 colon and 8.19% (active) in the assay with KM12 colon.
As to `COc1ccc(C2CC(c3ccc(Nc4ccnc5cc(Cl)ccc45)cc3)=NN2C=O)cc1` (stereo not drawn), the growth in the assay with T-47D breast is 51.1%; in the assay with BT-549 breast, 63.7%; with MDA-MB-435 melanoma, -3.72% (active); in the assay on SW-620 colon, 70.9%; with MCF7 breast it was 40.3%; in the assay on HCT-116 colon it was 55.7%. The growth is 57.8% in the assay with HCC-2998 colon and 66.2% with KM12 colon.
